# The supplement of paper PMC11417369
# ± gives the standard deviation of the averaged measurements. Whole data set: some 25,000 sequences, median “ln(normalized median fluorescence intensity)” near 8.6, cut for the highest 2% near 10. The sample as a whole holds a higher share of the highest values than the screen did.
# System: PfAP2-EXP AP2 domain (GST-tagged)
# Test: gcPBM binding intensity (ln(normalized median fluorescence intensity)); higher = stronger DNA binding
# Outline: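 Binding of GST-tagged P. falciparum DNA-binding domains, expressed in E. coli and used at about 25 μg on average, was carried out for 1 h in 1× PBS containing 1% milk, 0.2 mg/ml BSA, 0.5% salmon testes DNA and 0.03% Triton X-100. The target was an Agilent 4 × 180k array of primer-extended double-stranded 36-bp intergenic genomic probes plus negative controls, read with Alexa488 anti-GST antibody at 488 nm. Binding intensity is the highest Masliner-normalised natural-log median intensity across replicate spots of either probe orientation.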
row,Sequence,gcPBM binding intensity (ln)
1,TTTTTTTTTTTTAATACACACATATATATATTTATT [CACACA_site3994],8.38 ± 0.42
2,GTACATACATAAAACACACACATATATATATATATA [CACACA_site1826],10.2 ± 0.75
3,AGTATACATATATATACACACATATATATATATATA [CACACA_site300],10.2 ± 0.34
4,TATATCTTAATATACACACACACATATATATATATA [CACACA_site4968],10 ± 0.35
5,AAAAAAAAAAAAAAATGTACATATATATAAATAAAA [XGTACX_site5574],8.51 ± 0.45
6,AAATATATTATAAATTGTACGTTTATATATATTATT [XGTACX_site5110],8.29 ± 0.37
7,CCCCCCGTGTTATATACACACATAATCAAATAAAAT [CACACA_site4111],10.9 ± 0.078
8,TATATATATTTATGTACACACATATATACCTTTCAT [CACACA_site5479],8.74 ± 0.23
9,ATGTTCTTTAAAACCACACACCCCCCAACCCCCCTC [CACACA_site2373],10.6 ± 0.13
10,CAAAGTATTATGATTACACACATGTGCTTTTTTCTT [CACACA_site163],8.57 ± 0.42
11,TTTTTTTTTTTTTTATGTACATATATATATTTTATT [XGTACX_site6915],8.61 ± 0.6
12,AATAAATACACATACACACACGACGCTAGTATATGT [CACACA_site6627],8.29 ± 0.4
13,ATGATTTGTCTGAAATGTACATATATATATATATAT [XGTACX_site5247],10.3 ± 0.47
14,TCAAAGCACCCATACACACACATATATATATATATA [CACACA_site4317],10.3 ± 0.19
15,GTATTTTTTTTAATATGTACATATAAAATATTTTAT [XGTACX_site8329],8.96 ± 0.31
16,AATTAAATATTATAAACACACATATAGATTATTTTT [CACACA_site6538],8.17 ± 0.49
17,TATTATTTTTTAAATTGTACAATAAATTATAAAAGG [XGTACX_site1162],8.41 ± 0.39
18,GAGAAATGGGGACACACACACATATTATATATATAT [CACACA_site4943],9.71 ± 0.2
19,TATTGCCCGAAACACACACACATATATATATATATA [CACACA_site2491],10.3 ± 0.2
20,AAATAATAAATATATCGTACAAATATCATATATAAA [XGTACX_site2771],8.32 ± 0.38
21,AAAAGATAATTATGCACACACACACCCAGACACAAC [CACACA_site5428],9.11 ± 0.4
22,TTTCTTTCTTCACATATATATATATATATATTTATA [TGCATGCA_negctrl_site341],8.83 ± 0.3

row,Sequence,gcPBM binding intensity (ln)
1,ATAAATATCATATATATACACACGTAATACATAATA [CACACA_site4001],8.4 ± 0.44
2,ATATATATATATATGTGTACATATAAGATAGAAGAA [XGTACX_site3198],10.2 ± 0.35
3,AAAAATATAACCGTTACACACAAAATAATATGAGAA [CACACA_site3773],8.72 ± 0.43
4,ATATATATATATATATGTACATAATTAATAATTAGA [XGTACX_site5672],10.3 ± 0.25
5,AATTATTTACCCTATACACACAAAACACGCTAAAAA [CACACA_site1211],8.79 ± 0.43
6,AATGGTAATCCACATACACACACACCGACACATATA [CACACA_site8876],8.72 ± 0.49
7,TTTTAAACAGGACACACACACATATATATATATATA [CACACA_site4664],10.1 ± 0.42
8,TAATTTAAAATATATAGTACACACGTGAACACAAAT [XGTACX_site792],8.89 ± 0.45
9,TATAGAAAATTTATATGTACATATATATATATATAT [XGTACX_site4451],10.1 ± 0.44
10,GAAGATTTATCTTGCACACGCAAAAAAAAAAAAAAA [CACACA_site154],8.4 ± 0.27
11,AAGAAAAACTTATATATATATATATATATATATATA [TGCATGCA_negctrl_site466],10.3 ± 0.29
12,ATATATATATATGCATGTACATATATTTGTTATATC [XGTACX_site3197],9.82 ± 0.45
13,AAAAAAATGAAACACACACACACATATATATATATA [CACACA_site1043],10.1 ± 0.26
14,TCATGGAATATTTAAAGTACAAAAAGTGTTCTTTAC [XGTACX_site715],8.21 ± 0.3
15,TTTGTGTAAAGAATCAGTACATATAATATATATATA [XGTACX_site1972],9.34 ± 0.33
16,TTTAAAAAATTATATTCACACACATACACATATATA [CACACA_site8076],8.51 ± 0.59
17,ATTTTAAATTAAATTACACACTACGAATAATATATT [CACACA_site4016],8.43 ± 0.42
18,TTATTTTATTTTTTTGTGCACATATATATTTATAAA [GTGCAC_site9615],9.15 ± 0.21
19,ATATATAATATAATATGTACATATAATCAATCCTGT [XGTACX_site8694],8.48 ± 0.28
20,AATTATAAAAAAAAAAAAAAAAAAAAAAACTAAATG [CACACA_negctrl_site1379],8.11 ± 0.47
21,AAAATAAAAATAAAAGCACACATAAATATATATATA [CACACA_site8409],9.64 ± 0.28
22,ATATATATATATAATAGTACATATATTTTGAAAGAT [XGTACX_site5800],9.75 ± 0.27
